Inconclusive results are not listed. A call without a number means that no potency is given here. Active and inactive are the calls of the source. Calls come from the whole dose curve; as a rule, active = well fitted cell-killing curve with a large enough effect in the repeat runs; inconclusive = weak or mixed curves, or effect the other way; inactive = flat fitted curve, though single readings scatter.
Experiment: cAMP Responsive Elements (CRE) small molecule antagonists, cell-based qHTS assay: qHTS cell viability counter screen (AID 2060913); note: nearly all actives have a fitted effect of over 40% in size
Conditions: CRE-bla HEK293T viability, CellTiter-Glo luminescence, 5 h; series mostly up to 92.4 µM
Outline: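 Cytotoxicity read in the same wells as the CRE-bla HEK293T antagonist assay: after 3 h compound with 0.25 uM NKH477 final and 2 h beta-lactamase substrate, CellTiter-Glo luminescence measured.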

Compound | Potency
CCCC(CCC)C(=O)O | inactive
CCCc1c2oc(C(=O)O)cc(=O)c2cc2c(=O)cc(C(=O)O)n(CC)c12 | inactive
Cc1ccc(O)c(C(=O)c2ccccc2)c1 | inactive
CC(O)c1ccccc1 (stereo not drawn) | inactive
C[C@]12CC[C@@H]3c4ccc(O)cc4CC[C@H]3[C@@H]1CC[C@@H]2OC(=O)CCC1CCCC1 | inactive
COc1ccc2c(c1)C(=O)N(CCc1ccc(S(=O)(=O)NC(=O)NC3CCCCC3)cc1)C(=O)C2(C)C | inactive
CC(C=O)Cc1ccc(C(C)C)cc1 (stereo not drawn) | inactive
CCCCCCCCc1ccc(S(=O)(=O)O)cc1 | inactive
CC(C)(C)CC(C)(C)c1ccc(O)c(-n2nc3ccccc3n2)c1 | inactive
CC(C)(C)c1ccc(S)cc1 | inactive
Brc1c2ccccc2cc2ccccc12 | inactive
CC(C)(C)c1cccc(C(C)(C)C)c1O | inactive
CC1=C(/C=C/C(C)=C/C=C/C(C)=C/C(=O)O)C(C)(C)CCC1 | inactive
Cc1ccnc(N)c1 | inactive
OCC1CC=CCC1 (stereo not drawn) | inactive
CCN(CC)CCNC(=O)c1cc(S(C)(=O)=O)ccc1OC | inactive
NS(=O)(=O)c1cc(C(=O)O)cc(N2CCCC2)c1Oc1ccccc1 | inactive
C=C(C)C(=O)OC(C)C | inactive
C=C(C)C(=O)OCC(O)CO (stereo not drawn) | inactive
C[C@@H]1CCN(C(=O)[C@H](CCCN=C(N)N)NS(=O)(=O)c2cccc3c2NC[C@H](C)C3)[C@@H](C(=O)O)C1 | inactive
OCC(CBr)(CBr)CBr | inactive
O=C(O)C(Cc1cc(I)c(O)c(I)c1)c1ccccc1 (stereo not drawn) | inactive
NCCS | inactive

— PubChem BioAssay (Tox21)
